High-throughput results from PubChem.
Most compounds without a hit are left out; they make up all but 2.9% or so of the library.
PLCg1 inh: blocks human PLC-gamma1 enzyme activity; P19174; purified PLC-gamma1, fluorogenic substrate, fluorescence; inhibition, % at 12.2 µM; 370,000 compounds, 0.84% hits; in the data active means inhibition above about 9.5%
PLC-beta3 inh: PLC-beta3 (human) inhibition, primary screen; Purified PLC-beta3, fluorogenic substrate, fluorescence; Q01970; 370,000 compounds, 0.18% hits; AID 720704; inhibition, % at 12.2 µM; in the data active means inhibition above about 11%;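 further: 0% = median of compound wells on plate and 100% = full blocker control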
ADAM17 inh: ADAM17 inhibition, QFRET primary screen | P78536 | recombinant ADAM17, EDANS/DABCYL FRET peptide cleavage | inhibition, % at 6.95 µM | 370,000 compounds, 0.83% hits;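 active means inhibition above the mean of compounds lying between control limits plus 3 SD, set per campaign, cut at about 8.5% in these data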;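 further: 0% = DMSO-only wells as the low control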
KLK7 zymogen act: activates the human kallikrein-7 zymogen. P49862. purified proKLK7, EDANS-DABCYL substrate fluorescence; 100% is mature enzyme control, 0% vehicle. activation, % at 7 µM. 370,000 compounds, 0.9% hits. AID 652039;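 active means activation above the mean of all tested compounds plus 3 SD, computed per campaign excluding outliers beyond control limits, cut at about 13% in these data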
ADAM10 inh: ADAM10 inhibition, QFRET primary screen | recombinant ADAM10, EDANS/DABCYL FRET peptide cleavage, 3 h | inhibition, % at 7 µM | 370,000 compounds, 0.62% hits;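 active means inhibition above a per-campaign cutoff equal to the mean of compounds falling between control-based bounds plus 3 SD, cut at about 20% in these data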;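 further: 0% = DMSO wells while the 100% control is not disclosed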
ADAM10 confirm: human ADAM10 inhibition, confirmation; ADAM10 QFRET peptide cleavage, EDANS fluorescence; 2,100 compounds, 1% hits; inhibition, % at 6.95 µM; AID 743208; shares compounds with ADAM10 inh;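 active means inhibition above about 20% chosen separately for each screening run, limit read from the data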;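 further: 0% = DMSO wells and 100% = marimastat wells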
ADAM17 counter: inhibits human ADAM17 in ADAM10 exosite counter-screen | AID 743214 | inhibition, % at 6.95 µM | ADAM17 QFRET peptide cleavage, EDANS fluorescence | 2,100 compounds, 0.5% hits | shares compounds with ADAM10 inh;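 active means mean triplicate inhibition above the solvent-only control wells' mean plus 3 SD, cut at about 12% in these data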;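 further: 0% = DMSO wells and 100% = marimastat wells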
ADAM10 counter: inhibits human ADAM10 in ADAM17 exosite counter-screen | shares compounds with ADAM17 inh | 2,900 compounds, 47% hits | inhibition, % at 6.95 µM | recombinant ADAM10, EDANS/DABCYL FRET peptide cleavage, 3 h;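 active means mean inhibition over the triplicate runs exceeds the activity threshold set in the earlier primary screen, cut at about 20% in these data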;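 further: 0% = DMSO wells and 100% = marimastat wells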
ADAM17 confirm: confirmation of inhibitors of human ADAM17 | shares compounds with ADAM17 inh | recombinant ADAM17, EDANS/DABCYL QFRET peptide cleavage | inhibition, % at 6.95 µM | 2,900 compounds, 65% hits;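 active means mean inhibition across replicates above the hit cutoff set in the primary screen, cut at about 8.5% in these data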;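 further: 0% = DMSO wells and 100% = marimastat wells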
* = called active by the depositor; i = inactive; x = not tested or not shown.

SMILES	PLCg1 inh	PLC-beta3 inh	ADAM17 inh	KLK7 zymogen act	ADAM10 inh	ADAM10 confirm	ADAM17 counter	ADAM10 counter	ADAM17 confirm
O=C(CCc1c[nH]c2ccccc12)OCc1ccc(Br)cc1	0.5	-20.5	11.5*	0.1	23.1*	9.3	1.9	19.0	10.8*
CCOC(=O)c1c(C)[nH]c(C)c1C(=O)COC(=O)c1cccc(C)c1O	-0.2	-8.8	9.3*	0.6	20.0*	6.0	1.1	7.2	7.5
COc1ccc(NC(=O)COC(=O)c2c3c(nc4ccccc24)CCCC3)cc1Cl	7.0	2.8	11.9*	-0.3	23.5*	4.5	2.5	30.3*	18.7*
Cc1ccc(OCCCn2c(CO)nc3ccccc32)cc1	2.3	0.4	-0.8	-0.5	-1.3	x	x	x	x
COc1cc(OC)nc(Nc2nc(C(N)COCc3ccccc3)cs2)n1 (stereo not given)	2.0	-1.1	-4.1	0.0	-16.4	x	x	x	x
COC(=O)C1CN(Cc2cn(Cc3ccc(F)cc3)nn2)CCS(=O)(=O)N1Cc1ccc(C)cc1 (stereo not given)	0.9	-0.5	-1.8	0.1	-0.1	x	x	x	x
Cc1ccc(NC(=O)c2cccc(OCc3c(C)noc3C)c2)cc1S(=O)(=O)Nc1ccccc1Cl	0.8	-2.5	10.2*	-0.1	21.8*	9.5	3.4	33.7*	16.3*
CCN(CC)S(=O)(=O)c1ccc(C)c(NC(=S)NNC(=O)C2CC2)c1	3.8	3.8	9.7*	-0.5	23.6*	1.3	0.0	-4.6	1.5
COc1ccc(C2=NN(C(=O)CCC(=O)O)C(c3ccc(Br)cc3)C2)cc1 (stereo not given)	-5.5	-9.6	-7.2	0.6	-13.3	x	x	x	x
CCCc1cc(=O)[nH]c(SCC(=O)N(CCOC)c2c(N)n(Cc3ccccc3)c(=O)[nH]c2=O)n1	5.5	2.5	-4.3	-0.6	-5.4	x	x	x	x
COc1ccccc1S(=O)(=O)N(C)C[C@@H]1Oc2cc(C#CCC(C)C)ccc2S(=O)(=O)N([C@H](C)CO)C[C@@H]1C	-1.0	0.3	11.4*	-0.4	26.1*	8.3	3.1	46.3*	26.5*
C[C@H]1CN([C@@H](C)CO)S(=O)(=O)c2ccc(Br)cc2O[C@@H]1CN(C)Cc1cccc(F)c1	1.1	2.3	4.5	0.8	8.7	x	x	x	x
CC(O)(c1ccc(F)c(F)c1)c1nc(-c2cccc(C(=O)O)c2)cs1 (stereo not given)	4.2	-4.6	-5.2	0.3	-7.1	x	x	x	x
CCOc1ccc(C(Nc2cccnc2)c2cc(Cl)c3cccnc3c2O)cc1 (stereo not given)	-20.8	-15.5	14.7*	-0.3	21.7*	45.0*	15.2*	49.1*	27.8*
CC(C)(C)OC(=O)C[C@@H]1C/C=C\C[C@H](CC(=O)N(CCO)Cc2ccccc2)C(=O)N[C@H](C(C)(C)C)COC1=O	0.1	2.8	-2.8	-0.1	-0.5	x	x	x	x
Cc1ccc(S(=O)(=O)N(C)C[C@@H]2OCc3ccccc3-c3c(n(C)c4ccccc34)C(=O)N([C@H](C)CO)C[C@@H]2C)cc1	6.7	-5.7	12.0*	0.2	26.7*	8.7	1.9	38.5*	20.8*
C=CCn1c(-c2csc(-c3ccccc3)n2)n[nH]c1=S	8.5	-1.4	3.5	0.1	1.1	x	x	x	x
COc1cccc(C(=O)NC(=S)Nc2ccc(N3CCCC3)cc2)c1	-2.2	-2.2	12.5*	0.2	32.2*	5.7	2.0	14.2	10.8*
O=C(NC1CCCCN(Cc2cccc(Cl)c2)C1=O)c1ccccn1 (stereo not given)	-0.1	-0.9	2.6	0.5	-4.2	x	x	x	x
O=C(NNc1ccccc1Br)C(O)(c1cccc(C(F)(F)F)c1)c1cccc(C(F)(F)F)c1	7.5	7.7	25.1*	-0.5	48.6*	11.0	3.8	52.2*	23.4*
NNC(=O)/C(=N/Nc1ccccc1)S(=O)(=O)c1ccc(Cl)cc1	-4.3	-13.3	11.3*	-0.9	21.0*	3.7	2.7	15.4	9.9*
CCn1c2ccccc2c2cc(C=NNC(=O)CSc3nc4ccccc4c(=O)n3-c3ccccc3)ccc21	-39.3	-47.4	-0.8	-0.2	-8.0	x	x	x	x
NS(=O)(=O)c1ccc(NCc2cc(Cl)ccc2OCc2ccccc2F)cc1	3.5	-4.5	14.3*	0.0	31.0*	10.9	3.6	47.4*	21.1*
CCOC(=O)[C@]12CCCCC/C=C\1N(Cc1ccc(OC)cc1)C(=O)[C@H]2CC(=O)NCc1cccc(C(F)(F)F)c1	1.1	2.9	11.0*	1.3	20.8*	9.9	3.0	33.6*	14.1*
Cc1ccc(-c2cc(C(F)(F)F)c(C#N)c(=O)[nH]2)cc1	-87.1	-118.5	-273.1	8.1	i	x	x	x	x
SMILES	PLCg1 inh	PLC-beta3 inh	ADAM17 inh	KLK7 zymogen act	ADAM10 inh	ADAM10 confirm	ADAM17 counter	ADAM10 counter	ADAM17 confirm
CCN1CCN(C(=S)Nc2ccc3nc(N4CCN(CC)CC4)cc(C)c3c2)CC1	-226.3	-268.9	-158.0	8.0	i	x	x	x	x
COc1ccc(CCN2C(=O)c3[nH]nc(-c4ccccc4O)c3C2c2cccc(O)c2)cc1OC (stereo not given)	5.5	2.4	9.1*	-0.3	29.5*	-0.3	0.1	33.3*	14.3*
CCCn1c(SCC(=O)N2c3ccccc3Sc3ccccc32)nc2ccccc21	4.8	4.9	10.4*	-0.1	25.8*	3.1	0.4	17.1	11.1*
COc1nc(OC)nc(N2CCC(C(=O)N(C)Cc3ccco3)CC2)n1	1.9	-1.3	-0.3	0.6	-4.3	x	x	x	x
CC(C)CCNC(=O)NC(=O)CSc1nnc(COc2ccccc2Cl)o1	6.8	2.2	9.8*	-1.1	22.9*	2.9	0.1	6.5	5.5
COc1ccc(Oc2c(-c3cccs3)cnn(-c3ccc(C)cc3)c2=O)cc1	-4.0	-2.6	-3.2	x	-8.2	x	x	x	x
COc1cccc(C=NN(C)c2c([N+](=O)[O-])cc(C(F)(F)F)cc2[N+](=O)[O-])c1O	2.5	2.4	11.8*	-0.3	23.7*	3.1	1.7	26.7*	15.9*
CCN(CC)S(=O)(=O)c1ccc(C(=O)Nc2cc3oc4ccccc4c3cc2OC)cc1	-0.6	-5.1	0.7	-5.3	2.0	x	x	x	x
CCOc1ccc(C(=O)CCC(=O)Nc2ccc(C)c(S(=O)(=O)N3CCCCC3)c2)cc1	2.4	-1.1	9.1*	-0.4	28.4*	6.1	3.3	26.8*	13.0*
